High-throughput results as filed in PubChem BioAssay.
Most compounds without a hit are left out; they make up all but 4.7% or so of the library.
TRHR ag = qHTS for Small Molecule Agonists and Allosteric Enhancers of Human TRH Receptor: Primary Screen for Agonists; Thyrotropin-releasing hormone receptor (Homo sapiens), P34981; TRHR cells, calcium flux fluo-8, FDSS agonist mode; activation, % at 2 µM; hit rate 0.18% among 360,000; note: 0% is about no effect
Target sequence (P34981 whole entry, looked up): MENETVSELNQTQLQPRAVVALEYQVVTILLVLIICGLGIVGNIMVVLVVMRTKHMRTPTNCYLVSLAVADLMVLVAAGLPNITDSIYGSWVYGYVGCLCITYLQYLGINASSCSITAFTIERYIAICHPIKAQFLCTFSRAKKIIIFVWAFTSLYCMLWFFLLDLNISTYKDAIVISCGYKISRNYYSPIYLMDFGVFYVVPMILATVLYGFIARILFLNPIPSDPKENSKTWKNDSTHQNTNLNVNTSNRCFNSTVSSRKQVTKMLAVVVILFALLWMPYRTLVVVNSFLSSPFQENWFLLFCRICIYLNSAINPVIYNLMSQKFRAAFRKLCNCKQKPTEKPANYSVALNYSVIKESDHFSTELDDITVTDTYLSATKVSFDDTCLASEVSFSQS
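Steps: seed TRHR cells overnight; add fluo-8 no-wash Ca dye, RT 30 min–1.5 h; record 10 s baseline; pin-transfer compounds; monitor fluorescence 1 cycle/s for the agonist window. Calcium increases flag candidate agonists.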
TRHR enhancer = qHTS for Small Molecule Agonists and Allosteric Enhancers of Human TRH Receptor: Primary Screen for Enhancers. Thyrotropin-releasing hormone receptor (Homo sapiens), P34981. TRHR cells, fluo-8 calcium fluorescence, EC20 TRH enhancement. enhancement, % at 2 µM. hit rate 0.66% among 360,000. AID 493056, 2011; in the data active = enhancement above about 30%; note: 0% is about no effect
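TRHR-expressing cells loaded with fluo-8 calcium dye were read kinetically (ex 480/em 530) during compound addition, then stimulated with an EC20 of TRH (10 nM final). Enhancement of the Gq-mediated intracellular calcium response was scored.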
D1 potentiator = Potentiators of Human D1 Dopamine Receptor: qHTS; AID 504651, 2011; HEK293 TREx D1 cells, calcium flux, dopamine EC20 potentiation; potentiation, % at 10 µM; hit rate 0.036% among 360,000; in the data active = potentiation above about 30%; note: 0% is about no effect
D1 ag = Allosteric Agonists of the Human D1 Dopamine Receptor: qHTS; D(1A) dopamine receptor (Homo sapiens), P21728; HEK293 T-REx D1 cells, calcium flux, agonist mode; activation, % at 2 µM; hit rate 1% among 360,000; AID 504660, 2011; note: 0% is about no effect
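Tetracycline-induced HEK293 TREx D1 cells, force-coupled to calcium signalling, were dye-loaded with a no-wash calcium kit. Compound was pin-added after a 10 s baseline. Fluorescence was read kinetically at 1 cycle/s for 180 s, with calcium rises flagged as agonism.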
D1 antagonist = Antagonist of Human D 1 Dopamine Receptor: qHTS. activity change, negative = inhibition, % at 10 µM. HEK293 TREx D1 cells, calcium flux, dopamine EC80; stronger effect = lower value. hit rate 3.2% among 360,000. D(1A) dopamine receptor (Homo sapiens), P21728; in the data active = activity change below about -30%; note: % is set by controls: 0 for no effect and ±100 for the full control effect
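After overnight tetracycline induction at 30 C, force-coupled D1 HEK293 cells took up a no-wash calcium dye at room temperature. Compounds were added and monitored 180 s, and the response to EC80 dopamine was then recorded.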
Active calls of the source: *. Cut-off read from the data, not from the text of the source, unless noted: active = activation above about 30%; inactive = the rest.

SMILES	TRHR ag	TRHR enhancer	D1 potentiator	D1 ag	D1 antagonist
O=C(NCc1ccccc1)C1=C[C@H](c2coc3ccccc3c2=O)C[C@H](OCc2ccc(CO)cc2)O1	1	5	1	4	6
Cc1ccc(CN(C(=O)COc2ccc(Br)cc2)C2CCS(=O)(=O)C2)o1 (stereo not given)	0	0	-1	3	1
Cc1ccc(C(=O)NN2C(=O)/C(=C/c3cn(C)c4ccccc34)SC2=S)cc1	0	9	-2	65*	18
Cc1cc(=O)n2nc(N3CCCC(C(=O)NCc4ccco4)C3)sc2n1 (stereo not given)	0	4	-2	4	9
Cc1ccc(CNC(=O)c2cccc(NC(=O)N3CCSc4ncccc43)c2)cc1	0	-1	-7	2	-23
NS(=O)(=O)c1ccc(NCc2c(F)cccc2Cl)cc1	0	1	-3	8	-35*
Cc1cccc(/C=N/N(CCO)C2=NS(=O)(=O)c3ccccc32)c1	-1	6	-6	2	-34*
COc1ccc(CC(=O)Nc2nc(-c3cc(OC)ccc3OC)cs2)cc1	0	0	5	3	-8
CCOc1ccc2[nH]c(=O)c(CN(Cc3ccco3)Cc3nnnn3Cc3ccccc3)cc2c1	-1	4	-9	0	-44*
Clc1ccc(CCNC(c2nnc(-c3ccccc3)o2)c2ccccc2Cl)cc1 (stereo not given)	-1	5	7	69*	-10
CCc1ccc(-n2c(=O)c3cccnc3n2CC(=O)N(CC)c2cccc(C)c2)cc1	1	-3	1	14	7
CC(C)(C)OC(=O)N1CCC(c2c(C(=O)NCc3ccco3)cnn2-c2ccc(F)cc2F)CC1	1	-7	-1	0	-9
COc1ccc(CN(C)c2ccc(S(=O)(=O)N3CCN(C)CC3)cc2[N+](=O)[O-])cc1OC	1	-3	-11	23	-46*
CN(C)S(=O)(=O)c1ccc(NC(=O)COC(=O)C2COc3ccccc3O2)cc1 (stereo not given)	0	-4	-4	1	-94*
O=C(CCCSc1nc2ccccc2[nH]1)Nc1nnc(C2CC2)s1	0	-19	-11	4	-36*
CC(=O)Nc1ccc(NC(=O)C2CC(=O)N(c3ccc(Cl)cc3)C2)cc1 (stereo not given)	0	-2	-2	2	-1
Cc1ccc(-c2cc(-c3n[nH]c(=S)n3C)c3ccccc3n2)cc1	0	-25	-5	1	-37*
Cc1c(C(=O)N2CCCCC2)c(S(=O)(=O)N2CCN(c3ccc(F)cc3)CC2)c(C)n1C	0	-12	-9	-1	-15
C/C(=N\Nc1ncc(Cl)cc1Cl)c1ccccn1	5	5	-2	3	-40*
O=S1(=O)CCC(n2nccc2-c2ccccc2)C1 (stereo not given)	1	2	4	2	14
COc1ccc([C@H]2CC(=O)C=C(c3ccccc3)C2)cc1	1	6	-1	4	-11
Cc1cccc(Nc2n[nH]c(=S)s2)c1C	0	-4	-4	3	-12
O=C(CCl)Nc1ccccc1Sc1ccc(Cl)cc1	-1	-12	-1	2	-10
CC1CCCC(C)N1CCCNC(=O)c1ccc2c(c1)NC(=O)c1ccccc1S2 (stereo not given)	0	3	-8	3	-7
CCCNC(=O)c1ccc2c(=O)c(O)c(-c3ccc(F)cc3)[nH]c2c1	2	2	-9	1	-59*
COCCCNC(=S)N1CCN(c2ccc([N+](=O)[O-])cc2)CC1	0	0	-4	8	-33*
Cc1ccc(NS(=O)(=O)c2cccc(C(=O)NCCCn3ccnc3)c2)cc1	-1	28	1	2	-4
CCc1ccccc1NC(=O)Nc1cccs1	0	-3	-5	5	-9
